# Measured values: a collection of fitness landscapes (doi:10.1126/science.1257360)
# The full ranking holds about 140,000 sequences; the median of “enrichment ratio after two sorts for PhoP signalling” is about 0, and the highest 2% start at about 11. The sample as a whole holds a higher share of the highest values than the screen did.
# B1: PhoQ; a variant is named by its letters at X, in order, P23837 (parent)
# chain: MKKLLRLFFPLSLRVRFLLATAAVVLVLSLAYGMVALIGYSVSFDKTTFRLLRGESNLFYTLAKWENNKLHVELPENIDKQSPTMTLIYDENGQLLWAQRDVPWLMKMIQPDWLKSNGFHEIEADVNDTSLLLSGDHSIQQQLQEVREDDDDAEMTHSVAVNVYPATSRMPKLTIVVVDTIPVELKSSYMVWSWFIYVLSANLLLVIPLLWVAAWWSLRPIEALAKEVRELEEHNRELLNPATTRELTSLVRNLNRLLKSERERYDKYRTTLTDLTHSLKTPLXXLQXXLRSLRSEKMSVSDAEPVMLEQISRISQQIGYYLHRASMRGGTLLSRELHPVAPLLDNLTSALNKVYQRKGVNISLDISPEISFVGEQNDFVEVMGNVLDNACKYCLEFVEISARQTDEHLYIVVEDDGPGIPLSKREVIFDRGQRVDTLRPGQGVGLAVAREITEQYEGKIVAGESMLGGARMEVIFGRQHSAPKDE
# Variants of: B1
# Test: enrichment ratio after two sorts for PhoP signalling (ratio (wild type AVST 3.29)); higher = more functional
# Conditions: with PhoP (E. coli)
row,Variant,enrichment ratio
1,DFLG,≤ 0.25
2,RMGP,≤ 0.25
3,MITD,≤ 0.25
4,PINH,≤ 0.25
5,EKTC,≤ 0.25
6,QEPD,≤ 0.25
7,ERFK,≤ 0.25
8,LKWG,≤ 0.25
9,TNVF,≤ 0.25
10,ASCL,20.8
11,ASPL,1.12
12,TARQ,≤ 0.25
13,HHQY,≤ 0.25
14,KSST,≤ 0.25
15,TSST,15
16,SPST,≤ 0.25
17,NSST,≤ 0.25
18,SLST,2.81
19,SSST,12.7
20,QMYK,≤ 0.25
21,QIPN,≤ 0.25
22,FCES,≤ 0.25
23,VVSR,≤ 0.25
24,KSYV,≤ 0.25

row,Variant,enrichment ratio
1,QGWV,18.5
2,QSYV,14.9
3,KAWV,≤ 0.25
4,FSWV,≤ 0.25
5,QAWV,20.2
6,QSAV,12.1
7,FSAV,0.409
8,QEYV,≤ 0.25
9,NAWV,≤ 0.25
10,QSAE,≤ 0.25
11,FFWV,≤ 0.25
12,TGVE,≤ 0.25
13,HYPL,≤ 0.25
14,AGIC,3.1
15,RPIA,≤ 0.25
16,TYVT,≤ 0.25
17,AHFF,≤ 0.25
18,HDNT,≤ 0.25
19,WSHN,≤ 0.25
20,PSPA,≤ 0.25
21,LQDQ,≤ 0.25
22,WDVC,≤ 0.25
23,DEVE,≤ 0.25
24,QLWV,≤ 0.25

row,Variant,enrichment ratio
1,QSWV,22.9
2,TSAV,16.5
3,QGMS,≤ 0.25
4,KSAV,≤ 0.25
5,QGMV,23.6
6,QGIV,≤ 0.25
7,QQWV,11.8
8,QRWV,≤ 0.25
9,QPWV,≤ 0.25
10,QQVK,≤ 0.25
11,MMAV,5.57
12,IYAV,≤ 0.25
13,IMHI,≤ 0.25
14,VVLM,3.83
15,DISV,≤ 0.25
16,ASKR,≤ 0.25
17,NKAS,≤ 0.25
18,ETLP,≤ 0.25
19,QAKK,≤ 0.25
20,YNYA,≤ 0.25
21,WNDE,≤ 0.25
22,KAYV,≤ 0.25
23,QGMW,≤ 0.25
24,QAYI,8.06

row,Variant,enrichment ratio
1,QAYV,12.6
2,QGMI,19.9
3,FFMI,≤ 0.25
4,WHSE,≤ 0.25
5,PFWH,≤ 0.25
6,WKDV,≤ 0.25
7,GNNT,≤ 0.25
8,GNCI,14.4
9,GNLT,16.5
10,GTCK,≤ 0.25
11,GNLA,7.72
12,GNYI,≤ 0.25
13,GTCA,≤ 0.25
14,GTCI,11.7
15,GNHF,≤ 0.25
16,DCAI,≤ 0.25
17,WVLT,≤ 0.25
18,WFHM,≤ 0.25
19,TILT,2.41
20,RNAL,≤ 0.25
21,MLVQ,≤ 0.25
22,VEVV,2.45
23,YEIT,≤ 0.25
24,KFTH,≤ 0.25

row,Variant,enrichment ratio
1,AICC,5.26
2,SGCH,8.61
3,TGCC,21.5
4,SGCC,14.2
5,HGCC,≤ 0.25
6,FGCC,13.2
7,FGCH,≤ 0.25
8,GGCC,1.09
9,SGFH,≤ 0.25
10,QGCC,≤ 0.25
11,NGCC,≤ 0.25
12,AGCC,16.1
13,EIKT,≤ 0.25
14,ELGV,≤ 0.25
15,GQWY,≤ 0.25
16,AMER,≤ 0.25
17,SFYL,≤ 0.25
18,SREH,≤ 0.25
19,GSFE,≤ 0.25
20,CYLP,≤ 0.25
21,FDCC,≤ 0.25
22,LTCC,≤ 0.25
23,TDCC,12.6
24,FVLE,≤ 0.25

row,Variant,enrichment ratio
1,KTTE,≤ 0.25
2,PKGP,4.39
3,QCLF,≤ 0.25
4,HKLF,≤ 0.25
5,SPLF,≤ 0.25
6,KYLF,≤ 0.25
7,AQLF,15.8
8,FQLF,6.28
9,KCLF,≤ 0.25
10,STLF,14.6
11,GCLF,13.2
12,ADLF,≤ 0.25
13,AKLF,7.81
14,TKLF,18
15,LCCL,≤ 0.25
16,GKCT,≤ 0.25
17,RRGY,≤ 0.25
18,FMSK,≤ 0.25
19,ATLF,13.9
20,SRLF,≤ 0.25
21,GTLF,11.4
22,EQLF,≤ 0.25
23,AILF,2.9
24,SELF,13.1

row,Variant,enrichment ratio
1,DPLF,≤ 0.25
2,YTLF,6.76
3,GYLF,≤ 0.25
4,TTLF,4.92
5,SQLF,12.6
6,SLLF,0.885
7,YMKT,≤ 0.25
8,QAAW,≤ 0.25
9,WQED,≤ 0.25
10,NQDM,≤ 0.25
11,IYQN,≤ 0.25
12,DQIN,≤ 0.25
13,HPPT,≤ 0.25
14,DIGD,≤ 0.25
15,KYSK,≤ 0.25
16,STMK,9.3
17,SITR,11.4
18,KYTR,≤ 0.25
19,SIGR,1.85
20,SIMK,28.9
21,SISR,6.33
22,SQMS,17.9
23,EQMS,≤ 0.25
24,NQMS,≤ 0.25

row,Variant,enrichment ratio
1,SQMK,≤ 0.25
2,SISK,12.1
3,DTPY,≤ 0.25
4,IRAT,≤ 0.25
5,KYIW,≤ 0.25
6,VAVA,≤ 0.25
7,AHMQ,≤ 0.25
8,IGMY,≤ 0.25
9,KQNT,≤ 0.25
10,QIGW,≤ 0.25
11,SITS,11.6
12,SIGD,7.24
13,SILA,16.9
14,SFTI,≤ 0.25
15,KYTA,≤ 0.25
16,SIFA,≤ 0.25
17,KYTS,≤ 0.25
18,SITA,20
19,SQTA,0.808
20,SIDW,≤ 0.25
21,KYLA,≤ 0.25
22,SQTI,13.3
23,AKHI,≤ 0.25
24,WPAY,≤ 0.25

row,Variant,enrichment ratio
1,GVTN,≤ 0.25
2,NYMC,≤ 0.25
3,ICGD,≤ 0.25
4,LGEW,≤ 0.25
5,SQAN,6.83
6,EDDL,≤ 0.25
7,KYSA,≤ 0.25
8,SSLY,8.15
9,SIYI,≤ 0.25
10,SIKQ,≤ 0.25
11,SSTI,13.8
12,KSTS,≤ 0.25
13,SQTS,11.8
14,SSWI,2.38
15,FQTS,≤ 0.25
16,SISA,11.9
17,KYMS,≤ 0.25
18,SIMS,12.1
19,DYKN,≤ 0.25
20,KNRG,≤ 0.25
21,IQKG,≤ 0.25
22,SNAN,6.54
23,EFAY,≤ 0.25
24,NQTC,≤ 0.25

row,Variant,enrichment ratio
1,SQTC,20.9
2,WIAK,≤ 0.25
3,SITI,19.7
4,SPWD,≤ 0.25
5,SIAK,11.2
6,KYTI,≤ 0.25
7,KYAK,≤ 0.25
8,SILY,≤ 0.25
9,IQTC,≤ 0.25
10,KYWD,≤ 0.25
11,SIWD,14
12,ELMG,≤ 0.25
13,HETM,≤ 0.25
14,NFED,≤ 0.25
15,DCAY,≤ 0.25
16,KYSH,≤ 0.25
17,QGAE,≤ 0.25
18,FIVP,≤ 0.25
19,FWLL,≤ 0.25
20,PSSI,≤ 0.25
21,QLYR,0.63
22,YEWP,≤ 0.25
23,IVFG,≤ 0.25
24,SWMS,≤ 0.25

row,Variant,enrichment ratio
1,STMS,15.6
2,SPMS,≤ 0.25
3,NWMF,≤ 0.25
4,NGSQ,≤ 0.25
5,AGSR,≤ 0.25
6,RGSQ,≤ 0.25
7,TGSQ,25.1
8,AGGK,≤ 0.25
9,AGSQ,12.9
10,LDTG,≤ 0.25
11,DEHI,≤ 0.25
12,FAGW,≤ 0.25
13,HEIN,≤ 0.25
14,EYTQ,≤ 0.25
15,SQMN,25.3
16,SPMN,≤ 0.25
17,AQMN,38.4
18,AQKN,≤ 0.25
19,STMN,2.85
20,AIMN,5.77
21,YRVY,≤ 0.25
22,YKWQ,≤ 0.25
23,AEEA,≤ 0.25
24,AEEN,≤ 0.25

row,Variant,enrichment ratio
1,AEYN,≤ 0.25
2,AELF,16.2
3,AELM,2.01
4,AEQV,12.7
5,AEQN,21.7
6,AQQV,≤ 0.25
7,AEGD,0.253
8,AELD,11.4
9,APLF,≤ 0.25
10,AILD,≤ 0.25
11,MEFK,1.13
12,WLKT,≤ 0.25
13,LQAS,≤ 0.25
14,AILW,≤ 0.25
15,AEFS,19
16,AELA,18.7
17,AELK,11.5
18,AEFP,≤ 0.25
19,AEPA,≤ 0.25
20,AELS,10.7
21,AHLW,≤ 0.25
22,AEFA,0.58
23,AELY,9.13
24,AEWI,≤ 0.25

row,Variant,enrichment ratio
1,AELW,11.4
2,SDLA,1.18
3,VFRG,≤ 0.25
4,LTPC,≤ 0.25
5,YIFI,≤ 0.25
6,AIGN,6.31
7,AELV,24.4
8,AECN,6.19
9,AEDK,≤ 0.25
10,AHGN,≤ 0.25
11,AEGN,12.2
12,AEHK,≤ 0.25
13,AELP,≤ 0.25
14,AELN,12.5
15,AELI,30.6
16,AEWN,≤ 0.25
17,AVWD,≤ 0.25
18,EYSC,≤ 0.25
